Measurements as given in PubChem BioAssay (NCI).
This is part of a sample that, as a whole, favours compounds with a hit. Of some 83,000 tested, about 20% had one in any assay.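 Compound tested at a single concentration for 48 hours in 96-well plates; a percent growth value below 10 was scored as active.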 Unmarked numbers belong to inactive results. Calls of active or inactive are those of the source.

Key:
Assay in all cases: NCI-60 one-dose screen, 48 h (100 = growth as untreated, 0 = no growth, -100 = all killed)
Settings in all cases: 10 µM unless noted
SR leukemia = system: SR leukemia
RPMI-8226 leukemia = system: RPMI-8226 leukemia
OVCAR-8 ovarian = system: OVCAR-8 ovarian
OVCAR-5 ovarian = system: OVCAR-5 ovarian
OVCAR-4 ovarian = system: OVCAR-4 ovarian
SK-OV-3 ovarian = system: SK-OV-3 ovarian
IGROV1 ovarian = system: IGROV1 ovarian
OVCAR-3 ovarian = system: OVCAR-3 ovarian
HS 578T breast = system: HS 578T breast
NCI/ADR-RES ovarian = system: NCI/ADR-RES ovarian

| SMILES | growth (SR leukemia) | growth (RPMI-8226 leukemia) | growth (OVCAR-8 ovarian) | growth (OVCAR-5 ovarian) [%] | growth (OVCAR-4 ovarian) | growth (SK-OV-3 ovarian) | growth (IGROV1 ovarian) | growth (OVCAR-3 ovarian) | growth (HS 578T breast) | growth (NCI/ADR-RES ovarian) |
| --- | --- | --- | --- | --- | --- | --- | --- | --- | --- | --- |
| CCOC(=O)C1C(=O)C(=O)N(C(C)C)C1C(=O)OCC (stereo not given) | 108% | 106% | 91.4% | 92.9 | 106% | 109% | 110% | 108% | 96.5% | 106% |
| CCOC(=O)c1c2c(cn1Cc1ccccc1)-c1oncc1CC2 | 91.8% | 100% | 84.9% | 88.3 | 104% | 109% | 101% | 103% | 91.9% | 98.3% |
| CC[n+]1c(C)ccc2cc(C)ccc21 | 94.4% | 101% | 88.4% | 109 | 106% | 97.8% | 104% | 104% | 112% | 104% |
| COc1cccc2c1n([O-])c1cccc(OC)c1[n+]2=O | 19.8% | 31.8% | 52.8% | 18.2 | 50.2% | 90.8% | -46.3% (active) | 164% | 99% | 61.1% |
| COC(=O)c1ccc2[nH]c(O)c(C(=Nc3ccc(N(C)C(=O)CN4CCN(C)CC4)cc3)c3ccc(C)cc3)c2c1 | -28.2% (active) | -32.2% (active) | -17.8% (active) | 29.7 | -64.3% (active) | -12.2% (active) | 1.53% (active) | -60.2% (active) | -2.52% (active) | 70.7% |
| COc1ccc(C(O)(c2ccccc2)C(C(=O)O)c2ccccc2)cc1 (stereo not given) | 103% | 95.5% | 107% | 102 | 98% | 102% | 104% | 114% | 114% | 108% |
| FC(F)(F)c1cccc(-c2[nH]ncc2-c2nnnn2-c2ccccc2)c1 | 25.6% | 29.6% | 58.9% | 69.6 | 66.4% | 55.4% | 56.2% | 48.4% | 43.6% | 12.2% |
| CC/C(=N\Nc1nc2ccccc2n1C)c1ccccn1 | 3.71% (active) | 10.4% | 15.5% | 29 | 11.5% | 11.6% | 13.6% | 25.8% | 48.4% | -5.99% (active) |
| Cc1ccnc2c(NC(C)CCCN)cc(O)c(O)c12 (stereo not given) | 79.7% | 95.2% | 64.9% | 79.7 | 20% | 99.9% | 103% | 59.8% | 80.6% | 87.5% |
| Clc1ccc(N/N=C(/c2ccccc2)c2ccccn2)nc1 | 26.1% | 29.3% | 33.5% | 49.3 | 24.5% | 26.5% | 22.5% | 40.7% | 80.6% | 5.2% (active) |
| CC1=C(C)C[C@]2(C(=O)O[C@H]3CCCC[C@@H]32)[S@](=O)C1 | 92.3% | 111% | 105% | 114 | 106% | 110% | 113% | 107% | 107% | 104% |
| Ic1ccc(SSc2ccc(I)cc2)cc1 | 60.6% | 95.6% | 92.6% | 114 | 99.7% | 113% | 82.4% | 102% | 96.9% | 101% |
| COc1cc(OC)c2c(=O)cc(-c3ccccc3)oc2c1 | 31.3% | 77.6% | 103% | 93.7 | 105% | 105% | 7.82% (active) | 104% | 113% | 109% |
| O=C(/C=C\c1ccccc1Cl)c1ccccc1 | 67.6% | 66% | 104% | 89.8 | 89.8% | 107% | 111% | 99.5% | 111% | 101% |
| O=S(=O)(O)c1ccc2c(c1)Sc1cc(S(=O)(=O)O)ccc1O2 | 107% | 101% | 104% | 92.1 | 110% | 107% | 112% | 122% | 110% | 104% |
| O=C1CCNC1 | 106% | 102% | 100% | 105 | 97.8% | 107% | 118% | 109% | 114% | 110% |
| CCCC(CCC)Oc1ccc(CCCC2=C(O)c3ccccc3C(=O)C2=O)cc1 | 38.9% | 22.5% | 34.2% | 17.2 | 25.1% | 37.5% | 46.7% | 40.8% | 34.6% | 28.7% |
| Clc1ccc(N/N=C/c2ccccn2)nc1 | 6.32% (active) | 26.3% | 18.1% | 30.3 | 6.01% (active) | 27.2% | 11.2% | 22.3% | 60.1% | -1.35% (active) |
| C#CCCCCCCC[C@@H]1OC(=O)[C@H]([C@@H](C)CC)NC(=O)[C@@H]([C@@H](C)CC)NC(=O)CC(=O)[C@@H]1C | 91.2% | 93.8% | 99.8% | 88 | 99.3% | 102% | 89.1% | 103% | 84.6% | 99.2% |
| Brc1ccc(-c2nc3ccccc3s2)cc1 | 86.9% | 94.4% | 106% | 90.9 | 93.5% | 91.8% | 73.9% | 99% | 89.6% | 99.3% |
| Cc1ccccc1-n1c(C)nc2cc(NC(=O)c3ccc(Cl)cc3)ccc2c1=O | 73.7% | 44.6% | 84% | 75.9 | 30.1% | 83.2% | 78.6% | 58.9% | 82.1% | 82.4% |
| C/C(=N\Nc1cccc(Cl)n1)c1ccccn1 | 6.31% (active) | 20.8% | 20.2% | 23.5 | 10.5% | 22.5% | 17% | 26.7% | 58.9% | 0.96% (active) |
| CC(=O)Nc1nc(C)c(C(=O)NNC(=O)Nc2ccccc2)s1 | 95.9% | 91.7% | 113% | 108 | 109% | 105% | 141% | 100% | 102% | 98.6% |
| CCOC(=O)c1sc(NS(=O)(=O)c2ccccc2)nc1C | 102% | 120% | 114% | 107 | 111% | 106% | 6.87% (active) | 133% | 111% | 114% |
| COc1ccc(-n2nnnc2-c2cn[nH]c2C(F)(F)F)cc1 | 73.4% | 92.1% | 95.5% | 108 | 79.1% | 103% | -28.4% (active) | 104% | 101% | 129% |
| C/C(=N\Nc1ccc(Cl)cn1)c1ccc2ccccc2n1 | 5.63% (active) | 11.7% | 6.73% (active) | 29.9 | 36.8% | 1.69% (active) | 16.6% | 18.2% | 37.7% | -0.464% (active) |
